# Assay results as given in PubChem BioAssay (NCI).
# The panel holds about 79,000 compounds, 15% with a hit somewhere; the sample as a whole holds those more often. Activity calls are given as the source filed them. Rule as the data show it: active = growth inhibition above about 70%; inactive = the rest.
# Assay: NCI Yeast Anticancer Drug Screen. Data for the rad52 strain (AID 147);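 also: 0% = growth of vehicle-treated control cultures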
# Settings: S. cerevisiae rad52 mutant growth inhibition, stronger effect = higher value
# Experimental: Growth inhibition of yeast strains with defined genetic alterations is measured as a screen for potential anti-cancer activity. Selected strains with alterations in DNA damage repair or cell cycle control were exposed to compounds and growth inhibition was measured relative to vehicle treated controls. The strain used in this assay is rad52
Structure (SMILES),growth inhibition (at 1.2 µM),growth inhibition (at 3.7 µM),growth inhibition (at 11.0 µM),growth inhibition (at 33.0 µM),growth inhibition (at 100.0 µM)
CN(C)c1ccc(C2CC(C)(O)Oc3cc4c(cc32)OCO4)cc1 (stereo not given),-1% (inactive),-1% (inactive),10% (inactive),28% (inactive),70% (active)
CS(=O)(=O)SCc1ccc([N+](=O)[O-])cc1,7% (inactive),30% (inactive),90% (active),99% (active),97% (active)
C[C@]12CC[C@H](O)CC1=CC[C@@H]1C2CC[C@]2(C)C(=O)NC(=O)CC12 (stereo not given in full),-27% (inactive),-23% (inactive),-17% (inactive),58% (inactive),85% (active)
Nc1ccc(F)cc1S,-2% (inactive),-15% (inactive),-11% (inactive),60% (inactive),98% (active)
CCc1c(Cl)c(C)cc(O)c1Cl,4% (inactive),-9% (inactive),8% (inactive),22% (inactive),96% (active)
CCCCCCCCCCCC(O)S(=O)(=O)O (stereo not given),0% (inactive),0% (inactive),-3% (inactive),2% (inactive),55% (inactive)
Cc1nc2ccccc2nc1NNc1ccccc1,-5% (inactive),-8% (inactive),-4% (inactive),4% (inactive),24% (inactive)
CCCC(=O)Oc1ccc(/C=N/NC(N)=S)nc1,5% (inactive),-9% (inactive),-1% (inactive),8% (inactive),4% (inactive)
